Data on nine molecules can be found in PubChem BioAssay.

Assay [1] in a line: reducers of endogenous Her2 protein level, primary screen, SKBR3 breast tumor cells, AlphaScreen, ATP viability (AID 461;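 active = Her2 level under about 52% in both replicate screens, with viability over 70% of control, limit read from the data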;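 for Her2 level: lower value means less Her2 protein in the cells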;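 for viability: percent of carrier control wells set as 100% viability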). As to conditions: 18-24 h, measured here: SKBR3 viability, ATP luminescence, at 10 µM.
In assay [2] the target is Receptor tyrosine-protein kinase erbB-2 (Homo sapiens) (UniProt P04626). Described as above. The settings on record: 18-24 h, at 10 µM, stronger effect = lower value.
Assay [3] is described as follows: SK-BR-3 cell growth inhibitors, pilot screen, 24 h, human (AID 572;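 active = viability at or below 10% of carrier control in both of two separate runs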;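 note: compound exposure lasted between 18 and 24 h rather than exactly 24 h; 100% = carrier-treated control wells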). The settings on record: SK-BR-3 viability, CellTiter-Glo luminescence, at 10 µM, stronger effect = lower value.
Assay [4] is described as follows: HUVEC growth inhibition – cell-based, human, primary screen (AID 575;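 active = viability at or below 30% in both replicate assays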;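 note: 100% = median of untreated cell wells with 0.1% DMSO on each plate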). The settings on record: HUVEC proliferation, CellTiter-Glo luminescence, 72 h; at 10 µM; stronger effect = lower value.
Assay [5] in a line: growth inhibitors of H69AR lung tumor, primary screen, human, duplicate replicates (AID 580;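 active = viability at or under a set limit in both replicates, limit being median viability minus 3 SD, cut at about 48% in these data, passing the limit was not always enough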;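 note: 100% = mean luminescence of untreated wells and 0% = no signal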). As to conditions: H69AR lung tumor cells viability, ATP luminescence, 72 h; at 10 µM; stronger effect = lower value.
Assay [6] can be described thus: reversal of MRP1-mediated doxorubicin resistance, pilot screen, H69AR cells, doxorubicin co-treatment (AID 601). As to conditions: CellTiter-Glo, 72 h, at 10 µM; for differential viability (reversal): stronger effect = higher value.
Assay [7] can be described thus: 384-well plate pilot, post-Golgi transport modulator project, inhibition of yeast transport mutant growth (AID 636; in the data active = inhibition above about 31%). As to conditions: absorbance 615 nm, about 18 h, stronger effect = higher value.
The nature of assay [8]: growth suppression of yeast trafficking mutant, preliminary HTS, modulators of trafficking downstream of Golgi apparatus project, 1536-format plate, OD 615 nm (AID 637; in the data active = inhibition above about 30%). As to conditions: yeast transport mutant growth, absorbance 615 nm, 18 h; stronger effect = higher value.
Assay [9] can be described thus: OD615 S. cerevisiae growth inhibition, permissive medium, pilot counter-assay, permissive growth control for S. cerevisiae lifespan shortening project (AID 705;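 active = growth inhibition above 25% in both replicates, a cutoff set 3 SD above the mean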). As to conditions: OD615, 24 h, at 10 µM, stronger effect = higher value.
Assay [10] is described as follows: Restrictive medium S. cerevisiae growth inhibition, OD615, pilot screen of yeast lifespan reduction project, restrictive growth control (AID 706;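 active = growth inhibition above a set limit, 3 SD over mean compound inhibition, in both replicates, cut at about 43% in these data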;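 note: modified DeaD lifespan yeast strain shifted to restrictive glucose medium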). The settings on record: OD615, 48 h, at 10 µM, stronger effect = higher value.
Assay [11] in a line: viability gain of MRP-1-high H69AR cells under doxorubicin, pilot screen, MRP-1 activator project, CellTiter-Glo, duplicate (AID 807;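 active = viability increase at or above a cutoff of the median across tested compounds plus 3 SD, cut at about 8.5% in these data, passing the limit was not always enough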;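 note: compound pretreatment 18-22 h then 72 h combined with doxorubicin; 0% = doxorubicin alone and 100% = vehicle without doxorubicin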). The settings on record: H69AR viability with doxorubicin, CellTiter-Glo luminescence; at 10 µM; stronger effect = higher value.
Assay [12] can be described thus: growth suppression of beta-catenin knockout HCT116, pilot screen, human colon tumor cells (AID 823;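 active = cell viability at or below a set limit in both duplicate runs, the limit being the all-compound median minus 4 SD, cut at about 23% in these data, passing the limit was not always enough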;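 note: 0% = wells killed by 20 µM Hyamine and 100% = untreated DMSO cell wells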). The settings on record: CellTiter-Glo, 60 h, at 10 µM, stronger effect = lower value.
Assay [13] can be described thus: growth suppression of PTEN-deleted HCT116, pilot screen, cell-based, HCT116 clonal line, CellTiter-Glo (AID 824;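 active = viability at or below 27.92% in each of two runs, the all-compound median minus 4 SD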;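 note: 0% = 20 µM Hyamine control and 100% = vehicle cell control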). As to conditions: 60 h, at 10 µM, stronger effect = lower value.
Assay [14] is described as follows: inhibitors of the yeast RAM network, pilot screen, dse1pr::URA3 reporter, 5-FOA selection (AID 869;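 active = inhibition over a set limit, the all-compound mean plus 3 SD, in both replicate runs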;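 note: 0% = DMSO wells with no growth and 100% = 10 µM 1-NA-PP1 with full growth; RAM network block rescues cells from 5-FOA so hits raise OD615 growth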). The settings on record: S. cerevisiae dse1pr::URA3 5-FOA growth, OD615, 2 d; at 10 µM; stronger effect = higher value; strain carries analog-sensitive mutant Cbk1 kinase.
Assay [15] in a line: RAM signaling pathway blockade in yeast – S. cerevisiae, Pdr1DBD-CYC8 efflux-inhibited sensitized strain, primary screen (AID 1298;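 active = RAM network inhibition above 8.4% in each of two replicates, 3 SD over the compound average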;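 note: 0% = DMSO untreated cells without growth and 100% = 10 µM 1-NA-PP1 full growth; higher means more yeast growth rescued from 5-FOA killing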). The settings on record: S. cerevisiae cbk1-as DSE1-URA3 strain, 5-FOA growth OD615, 2 d; at 50 µM; stronger effect = higher value.
The mark [16] stands for this setting: H69AR cells + 2 uM doxorubicin, measured here: viability with 2 uM doxorubicin, stronger effect = lower value.
Where [17] appears, read: H69AR cells, compound alone cytotoxicity.

Structures are written as SMILES. Records with an inconclusive call do not appear. The source made the active and inactive calls.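 Rule for the calls, unless noted: active = viability loss from added drug above about 55%, and viability with drug at most 40%, in both replicates (limit read from the data, passing the limit was not always enough); inconclusive = both conditions met in only one replicate; inactive = neither replicate meets both conditions.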

Sequence of Receptor tyrosine-protein kinase erbB-2 (Homo sapiens) (P04626 whole entry, looked up): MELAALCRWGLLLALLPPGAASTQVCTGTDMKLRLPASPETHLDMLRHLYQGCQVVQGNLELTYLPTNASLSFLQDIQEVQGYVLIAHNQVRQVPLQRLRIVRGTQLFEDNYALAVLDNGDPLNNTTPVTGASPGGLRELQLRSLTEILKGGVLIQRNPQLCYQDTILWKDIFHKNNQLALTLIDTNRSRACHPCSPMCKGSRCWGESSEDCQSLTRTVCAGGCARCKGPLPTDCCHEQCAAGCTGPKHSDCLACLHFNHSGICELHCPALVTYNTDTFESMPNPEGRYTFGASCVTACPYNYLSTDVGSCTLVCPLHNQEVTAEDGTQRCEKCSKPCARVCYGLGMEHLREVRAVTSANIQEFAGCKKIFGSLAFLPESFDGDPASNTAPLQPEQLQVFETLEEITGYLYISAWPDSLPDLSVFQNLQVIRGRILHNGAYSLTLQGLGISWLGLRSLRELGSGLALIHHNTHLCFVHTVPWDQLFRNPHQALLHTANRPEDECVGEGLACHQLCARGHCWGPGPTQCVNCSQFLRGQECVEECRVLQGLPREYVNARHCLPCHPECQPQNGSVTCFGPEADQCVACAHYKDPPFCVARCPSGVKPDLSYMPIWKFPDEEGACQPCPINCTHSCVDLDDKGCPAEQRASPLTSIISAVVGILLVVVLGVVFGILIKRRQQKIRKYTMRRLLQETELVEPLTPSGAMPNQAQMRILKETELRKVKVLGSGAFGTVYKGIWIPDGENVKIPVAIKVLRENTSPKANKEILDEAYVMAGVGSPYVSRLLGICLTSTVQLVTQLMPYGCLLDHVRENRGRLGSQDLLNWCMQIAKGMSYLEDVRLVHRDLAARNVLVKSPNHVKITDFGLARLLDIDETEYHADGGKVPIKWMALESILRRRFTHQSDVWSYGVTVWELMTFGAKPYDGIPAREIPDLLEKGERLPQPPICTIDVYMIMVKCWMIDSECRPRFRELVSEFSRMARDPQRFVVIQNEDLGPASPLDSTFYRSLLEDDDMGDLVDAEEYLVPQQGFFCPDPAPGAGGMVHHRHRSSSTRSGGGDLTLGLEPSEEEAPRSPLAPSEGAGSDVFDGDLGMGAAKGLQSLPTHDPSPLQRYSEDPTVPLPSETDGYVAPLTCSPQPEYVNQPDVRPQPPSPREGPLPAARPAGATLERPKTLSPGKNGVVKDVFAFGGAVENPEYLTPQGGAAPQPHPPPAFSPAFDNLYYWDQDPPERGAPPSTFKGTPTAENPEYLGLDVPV

Consider `O=C(Cn1c(=O)[nH]c2ccsc2c1=O)NC1CCCCCC1`, for which the viability in assay [1] is 110%; in assay [3], 110% (inactive); in [4], 111% (inactive); in assay [5] it was 94.3% (inactive); in assay [6] (setting [16]), 97%; in assay [6] (setting [17]), 94.3%. For the same molecule, the viability in assay [12] is 106% (inactive); in [13], 99.2% (inactive). The Her2 level in assay [2] is 97% (inactive). Also, the differential viability (reversal) in [6] (H69AR cells + 2 uM doxorubicin) was -2.65% (inactive). The inhibition was -7.16% (inactive) in [7], 2.17% (inactive) in assay [8] and 0.875% (inactive) in assay [14]. Further, the growth inhibition in assay [9] was -6.35% (inactive); in [10], -17.4% (inactive). Besides, the viability increase in assay [11] was 1.49% (inactive). Moreover, the RAM network inhibition in [15] is 0.72% (inactive).
Regarding `CCn1c(SCC(=O)Nc2cccc(C)c2)nc2c(c1=O)SC(C)C2` (stereo not drawn), the viability in assay [1] was 90%; in assay [3] it was 90% (inactive); in [4], 99% (inactive); in assay [5], 76.7% (inactive); in assay [6] (setting [16]), 73.3%; in [6] (setting [17]) it was 76.7%. Also, the viability was 95.1% (inactive) in assay [12] and 88.9% (inactive) in [13]. Moreover, the Her2 level in assay [2] is 88% (inactive). Also, in [6] (H69AR cells + 2 uM doxorubicin), the differential viability (reversal) was 3.39% (inactive). The inhibition in assay [7] is -3.07% (inactive); in assay [8], -0.67% (inactive); in [14], 2.52% (inactive). Moreover, the figures for the growth inhibition in assay [9] and in assay [10] were -3.52% (inactive) and -4.62% (inactive), respectively. In assay [11], the viability increase was -3.09% (inactive). Further, the RAM network inhibition in [15] is 10.2% (inactive).
With `CCC1CCCCN1C(=O)CSc1nnc(-c2ccc(OC)cc2)o1` (stereo not drawn), the viability was 98% in assay [1]; 98% (inactive) in assay [3]; 99.8% (inactive) in assay [4]; 87.6% (inactive) in assay [5]; 94.1% in assay [6] (setting [16]); 87.6% in assay [6] (setting [17]). Moreover, the figures for the viability in assay [12] and in assay [13] were 95.5% (inactive) and 95.7% (inactive), respectively. In addition, the Her2 level in assay [2] is 102% (inactive). Further, in assay [6] (H69AR cells + 2 uM doxorubicin), the differential viability (reversal) is -6.46% (inactive). For the same molecule, the inhibition was -3.6% (inactive) in assay [7], -9.34% (inactive) in [8] and 2.38% (inactive) in assay [14]. Besides, the growth inhibition was 7.74% (inactive) in assay [9] and 54.4% (active) in assay [10]. The viability increase in assay [11] is -1.66% (inactive). Besides, the RAM network inhibition in assay [15] was 1.19% (inactive).
With `O=C(NCCN1C(=O)C2C3C=CC(C3)C2C1=O)N1CCOCC1` (stereo not drawn), the viability is 89.5% in assay [1]; 89.5% (inactive) in [3]; 90.2% (inactive) in [4]; 93.7% (inactive) in assay [5]; 88.9% in assay [6] (setting [16]); 93.7% in assay [6] (setting [17]). For the same molecule, the viability was 105% (inactive) in assay [12] and 94.9% (inactive) in [13]. The Her2 level in assay [2] was 106% (inactive). Besides, in [6] (H69AR cells + 2 uM doxorubicin), the differential viability (reversal) is 4.75% (inactive). Also, the inhibition is 0.67% (inactive) in assay [7], -2.5% (inactive) in assay [8] and 1.08% (inactive) in assay [14]. The growth inhibition in assay [9] is -8.54% (inactive); in assay [10] it was 8.98% (inactive). In addition, the viability increase in [11] is -1.43% (inactive). Further, in assay [15], the RAM network inhibition was 0.73% (inactive).
With `COc1ccccc1S(=O)(=O)Cc1ccc(C(=O)N2CCN(c3ccccn3)CC2)o1`, the viability in assay [1] is 101%; in assay [3], 101% (inactive); in assay [4], 87.8% (inactive); in assay [5] it was 88.9% (inactive); in assay [6] (setting [16]), 82.1%; in assay [6] (setting [17]), 88.9%. Further, the viability in assay [12] is 92.8% (inactive); in assay [13] it was 85.1% (inactive). The Her2 level in assay [2] is 84.5% (inactive). In [6] (H69AR cells + 2 uM doxorubicin), the differential viability (reversal) was 6.81% (inactive). For the same molecule, the figures for the inhibition in assay [7], in assay [8] and in assay [14] were -3.47% (inactive), -1.97% (inactive) and 0.76% (inactive), respectively. Also, the growth inhibition in [9] is -6.28% (inactive); in assay [10], -10.3% (inactive). In addition, in assay [11], the viability increase is -1.97% (inactive). In addition, in assay [15], the RAM network inhibition is 0.78% (inactive).
For `COc1ccc(N2CCN(Cc3nc4c(c(=O)n(C)c(=O)n4C)n3Cc3ccccc3C)CC2)cc1`, the viability is 92.5% in assay [1]; 92.5% (inactive) in assay [3]; 94.5% (inactive) in [4]; 80% (inactive) in assay [5]; 54.9% in assay [6] (setting [16]); 80% in assay [6] (setting [17]). Moreover, the results for the viability in assay [12] and in [13] were 90.7% (inactive) and 77.6% (inactive), respectively. Besides, the Her2 level in assay [2] was 81% (inactive). The differential viability (reversal) in assay [6] (H69AR cells + 2 uM doxorubicin) is 25.1% (inactive). Moreover, the inhibition in assay [7] is -2.4% (inactive); in assay [8], -2% (inactive); in [14], 1.29% (inactive). Besides, the growth inhibition in [9] is -12.5% (inactive); in assay [10], -24.9% (inactive). Besides, in [11], the viability increase is -4.52% (inactive). In addition, the RAM network inhibition in [15] was -0.26% (inactive).
In the case of `Cc1n[nH]c(C)c1N1C(=O)c2cccc3cc(Br)cc(c23)C1=O`, the viability was 74.5% in assay [1]; 74.5% (inactive) in assay [3]; 85.5% (inactive) in assay [4]; 81.1% (inactive) in assay [5]; 82.4% in assay [6] (setting [16]); 81.1% in assay [6] (setting [17]). Also, the viability in assay [12] was 107% (inactive); in [13], 101% (inactive). In addition, in assay [2], the Her2 level is 79% (inactive). For the same molecule, the differential viability (reversal) in assay [6] (H69AR cells + 2 uM doxorubicin) is -1.29% (inactive). Also, the inhibition in assay [7] was 0.26% (inactive); in [8], -4% (inactive); in assay [14], 3.01% (inactive). Also, the growth inhibition was -11.5% (inactive) in assay [9] and -11.6% (inactive) in assay [10]. In assay [11], the viability increase is -2.41% (inactive). Further, the RAM network inhibition in assay [15] is 4.68% (inactive).
For `O=C(CS(=O)(=O)Cc1ccccc1)Nc1nc2ccccc2s1`, the viability was 104% in assay [1]; 104% (inactive) in assay [3]; 89.2% (inactive) in assay [4]; 92.1% (inactive) in assay [5]; 95.9% in assay [6] (setting [16]); 92.1% in assay [6] (setting [17]). Moreover, the viability was 101% (inactive) in [12] and 97.1% (inactive) in assay [13]. Also, the Her2 level in assay [2] was 85% (inactive). For the same molecule, the differential viability (reversal) in [6] (H69AR cells + 2 uM doxorubicin) is -3.83% (inactive). The inhibition in assay [7] is -0.13% (inactive); in assay [8], 0.32% (inactive); in [14] it was 4.3% (inactive). The growth inhibition in assay [9] was -13.1% (inactive); in assay [10], -17.7% (inactive). Moreover, the viability increase in assay [11] was -0.52% (inactive). In addition, the RAM network inhibition in assay [15] is 7.64% (inactive).
With `COc1ccccc1NCN1C(=O)CCC1=O`, the viability was 102% in [1]; 102% (inactive) in [3]; 104% (inactive) in assay [4]; 82.4% (inactive) in assay [5]; 103% in assay [6] (setting [16]); 82.4% in [6] (setting [17]). For the same molecule, the viability in [12] was 102% (inactive); in assay [13], 95.5% (inactive). Further, the Her2 level in [2] is 98% (inactive). Moreover, the differential viability (reversal) in assay [6] (H69AR cells + 2 uM doxorubicin) is -20.8% (inactive). For the same molecule, the inhibition in assay [7] was -7.47% (inactive); in assay [8], 2% (inactive); in [14], 1.98% (inactive). Besides, the growth inhibition in [9] was -9.71% (inactive); in [10] it was 1.64% (inactive). The viability increase in [11] is -0.43% (inactive). For the same molecule, in assay [15], the RAM network inhibition was 3.27% (inactive).
